# Measurements from the supplement of paper PMC10849652.
# The full data set covers some 7,900 targets. This sample favours those with a hit. About 0.6% of all pairs of compound and target were hits. A number with no mark means an inactive call.
# What was measured:
# Assay in all cases: log2 fold change, soluble protein after heating vs DMSO (PISA); higher = thermal stabilisation; K562 cells, 10 uM, 30 min; active = over 0.2 and 3.5 SD of the protein, either way, in both replicates (recomputed)
# erlotinib = compound: C#Cc1cccc(Nc2ncnc3cc(OCCOC)c(OCCOC)cc23)c1 [erlotinib]
# In short: (§1)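 K562 cells at 2×10^6 cells/mL were treated with 10 μM compound for 30 min. Aliquots were heated for 3 min across 48°C-58°C, pooled, and extracted in PBS with 0.5% NP-40 at 4°C; soluble protein was the supernatant after 21,000xg for 90 min. Soluble protein was quantified by TMTpro 16plex LC-MS/MS with channel sums equalised, and reported as log2 fold change in thermal stability against DMSO controls, with values from duplicates.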
# [1] = compound: C/C(=N\NC(=O)C1=CC(=CC=C1)S(=O)(=O)N2CCOCC2)/C3=C(C=CC(=C3)Cl)O
# In short: as §1
# [2] = compound: C1=CC(=C(C=C1Cl)C2=NC3=NC=CN=C3C(=N2)NC4=CC=NC=C4)F
# In short: as §1
# [3] = compound: C1=CC(=CC=C1C2=NC3=C(N2)C=C(C=C3)C(=O)N)OC4=CC=C(C=C4)Cl
# In short: as §1
# [4] = compound: C1=CC2=C(C=CC(=C2)/C=C\3/C(=O)NC(=NCC4=CC=CS4)S3)N=C1
# In short: as §1
# [5] = compound: C1=CC2=NC=CN=C2C=C1/C=C/3\C(=O)NC(=O)S3
# In short: as §1
# [6] = compound: C1=CC=C(C=C1)C2=NC(=C(N2)C3=CC=NC=C3)C4=CC(=C(C=C4)Cl)O
# In short: as §1
# [7] = compound: C1=CC=C2C(=C1)C3=NNC4=CC=CC(=C43)C2=O
# In short: as §1
# [8] = compound: C1CCN(C1)C(=O)NC2=CC=CC(=C2)NC3=NC=C(C(=N3)NCCC4=CN=CN4)Br
# In short: as §1
# [9] = compound: C1CN(CCC1(CC2=CC=C(C=C2)Cl)N)C3=NC=NC4=C3C=CN4
# In short: as §1
# IRAK-1-4 Inhibitor I = compound: C1COCCN1CCN2C3=CC=CC=C3N=C2NC(=O)C4=CC(=CC=C4)[N+](=O)[O-] [IRAK-1-4 Inhibitor I]
# In short: as §1
# ibrutinib = compound: C=CC(=O)N1CCC[C@@H](n2nc(-c3ccc(Oc4ccccc4)cc3)c3c(N)ncnc32)C1 [ibrutinib]
# In short: as §1
# [10] = compound: CC(=O)c1cnc2ccc(-c3cc(Cl)c(O)c(Cl)c3)nc2c1N[C@H]1CC[C@H](CN(C)C)CC1
# In short: as §1
# ralimetinib = compound: CC(C)(C)Cn1c(N)nc2ccc(-c3[nH]c(C(C)(C)C)nc3-c3ccc(F)cc3)nc21 [ralimetinib]
# In short: as §1
# [11] = compound: CC(C)(O)CC(=O)NCCn1ccc2ncnc(Nc3ccc(Oc4cccc(C(F)(F)F)c4)c(Cl)c3)c21
# In short: as §1
# [12] = compound: CC(C)C1=C2N=C(C=C(N2N=C1)NCC3=CC=CC=C3)NCCCCCCN
# In short: as §1
# [13] = compound: CC(C)C[C@@H](C=O)NC(=O)[C@H](CC(C)C)NC(=O)[C@H](CC(C)C)NC(=O)OCc1ccccc1
# In short: as §1
# pinometostat = compound: CC(C)N(C[C@H]1O[C@@H](n2cnc3c(N)ncnc32)[C@H](O)[C@@H]1O)[C@H]1C[C@@H](CCc2nc3cc(C(C)(C)C)ccc3[nH]2)C1 [pinometostat]
# In short: as §1
# [14] = compound: CC1=C(C(CC(=O)N1)C2=CC=C(C=C2)C(F)(F)F)C(=O)NC3=C(C=C4C(=C3)C=NN4)F
# In short: as §1
# [15] = compound: CC1=C(C2=C(C=C1)C(=O)C3=CC=CC=C3N2CCCN)C
# In short: as §1
# Sequence of UniProt Q9Y6I9 (Q9Y6I9 whole entry, looked up): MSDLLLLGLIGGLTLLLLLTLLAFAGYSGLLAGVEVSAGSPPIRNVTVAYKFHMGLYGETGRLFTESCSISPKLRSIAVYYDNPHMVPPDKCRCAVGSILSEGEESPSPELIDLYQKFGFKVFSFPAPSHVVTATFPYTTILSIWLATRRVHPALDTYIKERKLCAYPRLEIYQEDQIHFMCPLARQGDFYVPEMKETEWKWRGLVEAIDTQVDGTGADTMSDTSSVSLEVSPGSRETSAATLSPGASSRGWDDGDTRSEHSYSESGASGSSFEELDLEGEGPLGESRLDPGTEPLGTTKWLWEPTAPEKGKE
# Sequence of UniProt Q96DI7 (Q96DI7 whole entry, looked up): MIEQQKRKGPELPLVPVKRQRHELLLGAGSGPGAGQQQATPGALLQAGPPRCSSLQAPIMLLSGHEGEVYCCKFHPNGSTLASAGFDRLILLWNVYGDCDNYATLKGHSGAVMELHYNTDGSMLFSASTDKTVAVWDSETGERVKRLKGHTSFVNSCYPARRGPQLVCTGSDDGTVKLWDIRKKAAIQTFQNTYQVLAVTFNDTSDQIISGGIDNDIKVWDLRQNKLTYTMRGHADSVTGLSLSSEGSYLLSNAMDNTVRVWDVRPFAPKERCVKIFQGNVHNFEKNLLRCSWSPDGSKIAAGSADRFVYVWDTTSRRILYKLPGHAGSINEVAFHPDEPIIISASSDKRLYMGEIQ
# Sequence of UniProt Q9UMY4 (Q9UMY4 whole entry, looked up): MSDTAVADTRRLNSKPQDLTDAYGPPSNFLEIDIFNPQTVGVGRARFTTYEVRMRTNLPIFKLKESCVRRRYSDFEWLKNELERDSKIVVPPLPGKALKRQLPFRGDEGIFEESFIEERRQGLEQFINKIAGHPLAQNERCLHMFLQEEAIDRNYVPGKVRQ
# Sequence of UniProt Q92609 (Q92609 whole entry, looked up): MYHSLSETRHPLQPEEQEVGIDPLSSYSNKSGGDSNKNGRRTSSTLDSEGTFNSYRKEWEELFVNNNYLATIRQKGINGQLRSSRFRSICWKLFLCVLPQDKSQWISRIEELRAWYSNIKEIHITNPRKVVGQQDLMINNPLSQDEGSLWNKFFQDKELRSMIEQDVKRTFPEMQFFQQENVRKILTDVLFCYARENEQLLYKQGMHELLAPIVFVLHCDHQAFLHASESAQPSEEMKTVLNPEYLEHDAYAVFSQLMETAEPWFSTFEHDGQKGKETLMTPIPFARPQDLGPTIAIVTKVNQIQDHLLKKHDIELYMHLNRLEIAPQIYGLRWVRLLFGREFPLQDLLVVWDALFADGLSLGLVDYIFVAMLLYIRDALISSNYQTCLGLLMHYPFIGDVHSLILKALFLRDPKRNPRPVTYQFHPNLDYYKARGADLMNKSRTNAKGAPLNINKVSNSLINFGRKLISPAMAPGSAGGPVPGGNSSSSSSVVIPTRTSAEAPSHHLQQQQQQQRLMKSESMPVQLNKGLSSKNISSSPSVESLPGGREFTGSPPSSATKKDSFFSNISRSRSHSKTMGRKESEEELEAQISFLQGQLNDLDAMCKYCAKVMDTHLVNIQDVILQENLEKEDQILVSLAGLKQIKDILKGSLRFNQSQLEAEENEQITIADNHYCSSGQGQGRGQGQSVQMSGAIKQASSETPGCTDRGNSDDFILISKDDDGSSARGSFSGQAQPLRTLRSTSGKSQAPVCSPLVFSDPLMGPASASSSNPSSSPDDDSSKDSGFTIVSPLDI
# Sequence of UniProt O14776 (O14776 whole entry, looked up): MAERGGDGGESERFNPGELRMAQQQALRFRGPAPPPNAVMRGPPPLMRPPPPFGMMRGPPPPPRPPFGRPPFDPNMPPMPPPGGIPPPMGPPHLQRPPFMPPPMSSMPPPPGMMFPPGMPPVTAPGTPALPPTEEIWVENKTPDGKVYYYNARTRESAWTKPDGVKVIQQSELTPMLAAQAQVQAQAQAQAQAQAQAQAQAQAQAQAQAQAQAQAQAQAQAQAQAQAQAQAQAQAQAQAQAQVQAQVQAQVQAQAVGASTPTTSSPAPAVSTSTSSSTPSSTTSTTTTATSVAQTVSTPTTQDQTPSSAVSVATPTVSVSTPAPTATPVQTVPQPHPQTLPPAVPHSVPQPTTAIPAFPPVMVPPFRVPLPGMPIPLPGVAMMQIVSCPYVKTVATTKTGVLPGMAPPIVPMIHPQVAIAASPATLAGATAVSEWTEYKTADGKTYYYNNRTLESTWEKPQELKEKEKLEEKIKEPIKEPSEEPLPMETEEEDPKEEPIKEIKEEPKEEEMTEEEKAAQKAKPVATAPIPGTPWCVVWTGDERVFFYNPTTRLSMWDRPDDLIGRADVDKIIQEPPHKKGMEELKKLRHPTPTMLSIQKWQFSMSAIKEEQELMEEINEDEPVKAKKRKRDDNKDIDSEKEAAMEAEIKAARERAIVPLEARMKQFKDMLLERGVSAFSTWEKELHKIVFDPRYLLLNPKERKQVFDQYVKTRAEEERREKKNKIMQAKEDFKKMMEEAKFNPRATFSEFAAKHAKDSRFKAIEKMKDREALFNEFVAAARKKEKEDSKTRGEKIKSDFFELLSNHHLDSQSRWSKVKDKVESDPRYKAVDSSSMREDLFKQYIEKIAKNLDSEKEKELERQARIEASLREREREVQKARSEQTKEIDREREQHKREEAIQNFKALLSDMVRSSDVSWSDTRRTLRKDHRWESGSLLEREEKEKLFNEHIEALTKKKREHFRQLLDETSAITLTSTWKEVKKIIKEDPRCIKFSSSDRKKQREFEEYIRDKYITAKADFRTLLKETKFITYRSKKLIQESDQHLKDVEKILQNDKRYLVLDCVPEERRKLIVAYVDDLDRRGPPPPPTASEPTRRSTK
# Sequence of UniProt Q9ULP9 (Q9ULP9 whole entry, looked up): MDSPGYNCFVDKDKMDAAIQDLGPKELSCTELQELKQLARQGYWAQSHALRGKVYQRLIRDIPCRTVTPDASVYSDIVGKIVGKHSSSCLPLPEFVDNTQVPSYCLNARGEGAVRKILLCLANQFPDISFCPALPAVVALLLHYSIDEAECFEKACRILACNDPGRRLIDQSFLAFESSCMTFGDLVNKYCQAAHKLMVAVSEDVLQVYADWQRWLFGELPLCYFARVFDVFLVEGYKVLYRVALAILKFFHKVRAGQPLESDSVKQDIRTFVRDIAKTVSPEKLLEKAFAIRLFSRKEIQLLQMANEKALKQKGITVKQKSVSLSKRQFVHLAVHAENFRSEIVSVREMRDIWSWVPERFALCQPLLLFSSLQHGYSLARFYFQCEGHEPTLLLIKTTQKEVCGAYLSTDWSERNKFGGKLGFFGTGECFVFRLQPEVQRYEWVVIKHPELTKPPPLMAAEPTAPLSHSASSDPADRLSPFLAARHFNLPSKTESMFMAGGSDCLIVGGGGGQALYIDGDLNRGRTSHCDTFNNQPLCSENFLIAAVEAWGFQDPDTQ
# Sequence of UniProt O60749 (O60749 whole entry, looked up): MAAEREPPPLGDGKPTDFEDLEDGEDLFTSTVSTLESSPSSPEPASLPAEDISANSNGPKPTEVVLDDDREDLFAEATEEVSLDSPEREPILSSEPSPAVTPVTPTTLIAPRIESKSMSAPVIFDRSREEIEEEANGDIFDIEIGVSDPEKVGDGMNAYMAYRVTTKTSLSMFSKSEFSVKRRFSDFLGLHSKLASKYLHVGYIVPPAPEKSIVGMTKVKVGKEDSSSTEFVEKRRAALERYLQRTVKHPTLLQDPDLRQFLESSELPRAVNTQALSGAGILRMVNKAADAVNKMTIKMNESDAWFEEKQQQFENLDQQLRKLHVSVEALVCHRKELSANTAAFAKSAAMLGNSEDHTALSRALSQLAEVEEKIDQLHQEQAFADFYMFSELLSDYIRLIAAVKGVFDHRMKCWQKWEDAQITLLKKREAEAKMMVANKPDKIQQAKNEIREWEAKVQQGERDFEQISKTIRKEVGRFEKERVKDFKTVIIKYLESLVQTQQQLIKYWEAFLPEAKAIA
Target,log2 fold change (erlotinib),log2 fold change [1],log2 fold change [2],log2 fold change [3],log2 fold change [4],log2 fold change [5],log2 fold change [6],log2 fold change [7],log2 fold change [8],log2 fold change [9],log2 fold change (IRAK-1-4 Inhibitor I),log2 fold change (ibrutinib),log2 fold change [10],log2 fold change (ralimetinib),log2 fold change [11],log2 fold change [12],log2 fold change [13],log2 fold change (pinometostat),log2 fold change [14],log2 fold change [15]
TBC1D5 isoform 2 (UniProt Q92609),0.019,0.111,-0.03,-0.041,0.044,0.032,-0.049,0.027,-0.003,-0.078,-0.022,-0.01,-0.009,0.023,-0.179,-0.325 (active),0.076,0.003,0.01,0.02
TBC1D24 (UniProt Q9ULP9),0.038,0.068,0.059,0.037,0.072,0,0.048,0.053,0.042,0.157,-0.025,0.022,-0.415 (active),-0.086,-0.057,-0.09,-0.053,0.04,0.047,0.142
SNX2 (UniProt O60749),0.043,0.075,0.002,0.041,0.067,-0.059,-0.057,-0.049,0.006,-0.013,0.058,0.043,-0.135,-0.014,-0.154,-0.189,0.079,0.016,0.019,0.03
SNRNP40 (UniProt Q96DI7),-0.048,-0.012,-0.111,0.037,-0.007,0.049,-0.024,-0.005,0,0.008,-0.016,0.045,0.068,-0.026,0.086,0.177,0.038,-0.019,-0.1,1.03 (active)
TEX264 (UniProt Q9Y6I9),0.099,0.024,0.034,0.769 (active),0.325,0,0.203,0.349,0.033,0,-0.011,-0.049,-0.022,0,0.19,-0.148,-0.035,-0.005,-0.155,0.091
SNX12 isoform 1 (UniProt Q9UMY4),0.002,0,0.052,-0.019,0.065,-0.01,0.039,-0.064,0.048,-0.034,0.039,-0.007,-0.069,-0.011,-0.068,-0.09,0.03,0.032,-0.007,0
STARD9 (UniProt Q9P2P6),0.026,0.117,-0.089,0.119,0.06,0,-0.131,0.005,-0.003,-0.099,-0.121,0.161,0.091,0.068,-0.156,-0.066,0.085,0.083,-0.053,-0.07
TCERG1 (UniProt O14776),0.072,0.154,0.152,-0.017,0.067,-0.022,0.015,0.027,-0.104,-0.029,-0.062,-0.073,-0.065,-0.035,-0.172,-0.086,-0.041,-0.039,-0.016,0.062
